Compound activity deposited in PubChem by National Center for Advancing Translational Sciences (NCATS).
CBFb RUNX1 block: qHTS Assay for Compounds Blocking the Interaction Between CBF-beta and RUNX1 for the Treatment of Acute Myeloid Leukemia. Runt-related transcription factor 1 (Homo sapiens) + Core-binding factor subunit beta …. AlphaScreen CBFb-His/RUNX1-biotin binding, biochemical. Potency, µM (top dose mostly 59.8 µM), usual class: inhibitors. 230,000 tested, under 10 active
Target sequence (Q01196 whole entry, looked up): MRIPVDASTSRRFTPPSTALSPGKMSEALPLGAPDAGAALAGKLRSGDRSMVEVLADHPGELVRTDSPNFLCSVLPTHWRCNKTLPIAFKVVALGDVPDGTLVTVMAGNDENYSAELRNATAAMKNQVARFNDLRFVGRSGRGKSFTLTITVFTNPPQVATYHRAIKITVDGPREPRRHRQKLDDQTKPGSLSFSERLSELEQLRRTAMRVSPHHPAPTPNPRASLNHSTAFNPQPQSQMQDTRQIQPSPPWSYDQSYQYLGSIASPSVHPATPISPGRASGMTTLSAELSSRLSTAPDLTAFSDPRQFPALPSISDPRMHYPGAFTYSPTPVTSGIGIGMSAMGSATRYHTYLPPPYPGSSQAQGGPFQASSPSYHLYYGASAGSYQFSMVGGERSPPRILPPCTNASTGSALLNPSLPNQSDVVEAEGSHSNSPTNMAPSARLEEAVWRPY
Target sequence (Q13951 whole entry, looked up): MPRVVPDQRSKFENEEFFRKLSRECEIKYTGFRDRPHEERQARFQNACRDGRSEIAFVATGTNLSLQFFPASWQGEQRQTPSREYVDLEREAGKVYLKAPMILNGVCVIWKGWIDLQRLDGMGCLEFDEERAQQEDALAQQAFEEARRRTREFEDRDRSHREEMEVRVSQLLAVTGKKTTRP
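His-tagged CBF-beta and biotinylated RUNX1 (30 nM each) were premixed 20 min at room temperature, exposed to compound for 15 min, then given nickel-chelate and streptavidin AlphaScreen beads (50 ng each). After 90 min, AlphaScreen signal was read.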
PNC inhibitor: High Content Assay for Compounds that inhibit the Assembly of the Perinucleolar Compartment | activity change (PNC), negative = inhibition, % at 10 µM | 140,000 tested, 3.1% active | PC3M PTB-GFP, PNC prevalence imaging, 16 h; hits give low values;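 active means readout at or below -70, meaning at least 70% loss of cells showing the perinucleolar compartment, a nuclear body marking cancer cells; inconclusive means readout between -30 and a set limit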
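PC3M cells stably expressing PTB-GFP, 750–1000 cells/well, treated 16 h at 37 °C with compound (23 nl of library stock), in duplicate. After paraformaldehyde fixation and Hoechst stain, imaged at 20x; PNC prevalence scored by image analysis.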
HPGD inh: qHTS Assay for Inhibitors of HPGD (15-Hydroxyprostaglandin Dehydrogenase); purified HPGD, NADH fluorescence kinetic, PGE2 substrate; Potency, µM, usual class: inhibitors; 150,000 tested, 4.3% active; AID 894, 2007; active means well fitted inhibition curve with a large enough effect, not every such curve was filed as active; inconclusive means small, poorly fitted or top-dose-only effect, or another doubt; inactive means no such curve, though single readings can be large or run the other way
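NADH formation kinetics: reaction with 30 uM PGE2 and 1 mM NAD+ (final), 20 nM enzyme, Tris-HCl pH 8 with Tween 20, after 15 min compound preincubation at room temperature. Fluorescence change, last versus first of five reads.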
HttQ103 aggreg: qHTS Multiplex Assay to Identify Dual Action Probes in a Cell Model of Huntington: Aggregate Formation (GFP); 220,000 tested, 1.1% active; PC12 HttQ103-GFP aggregates, Acumen cytometry, 40 h; AID 1688, 2009; Potency, µM (titrated, usually from 46.1 µM), usual class: inhibitors; further: nearly all actives have a fitted effect of over 60% in size
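Aggregates are detected as GFP objects 1–25 µm with signal 6 STDEV over background in lysates of induced PC12 cells. These carry Huntingtin exon 1 with 103 glutamines fused to GFP under an ecdysone promoter; compounds titrated.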
ALDH1A1 block: qHTS Assay for Inhibitors of Aldehyde Dehydrogenase 1 (ALDH1A1). Aldehyde dehydrogenase 1A1 (Homo sapiens), P00352. 220,000 tested, 7.3% active. Potency, µM (doses to about 75.3 µM), most hits filed as inhibitors. Purified ALDH1A1, NADH fluorescence, propionaldehyde substrate; active means well fitted inhibition curve with a large enough effect, not every such curve was filed as active; inconclusive means small, poorly fitted or top-dose-only effect, or another doubt; inactive means no such curve, though single readings can be large or run the other way
HTT ATP protect: qHTS Multiplex Assay to Identify Dual Action Probes in a Cell Model of Huntington: Cytoprotection (ATP). Potency, µM (highest dose often 56.4 µM), actives largely listed as activators. PC12 HTT-Q103 induced, cytoprotection, ATP luminescence, 40 h. 230,000 tested, 0.14% active; further: nearly all actives have a fitted effect of over 45% in size
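Readout: ATPlite luminescence (ATP level). Model: stable PC12, inducible Htt exon1 Q103-GFP. Inducer: tebufenozide, 100 nM final. Compounds: dose series. No G418 in medium.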
Of the large screens only hits and unclear results are named; the others gave an inactive call. A selection: hits, their analogues and other compounds. The true share with any hit is near 11%. Unless noted, the call rests on the fitted dose curve; in most records, active means well fitted curve in the direction sought with a large enough effect; inconclusive means small, poorly fitted or top-dose-only effect, or another doubt; inactive means no such curve, though single readings can be large; an effect the other way counts as inactive or inconclusive.

CCOC(=O)Cn1cnc2c(cnn2-c2ccc(Cl)cc2)c1=O	PNC inhibitor inconclusive, HttQ103 aggreg 15.8µM, ALDH1A1 block inconclusive (no result: HPGD inh)
Cc1cc(-c2ccc(Cl)cc2Cl)c(C#N)c(=O)[nH]1	none (no result: PNC inhibitor, HPGD inh, ALDH1A1 block)
CCOC(CNC(=O)c1ccc2c(c1)ncn2-c1cccc(F)c1)OCC	none (no result: PNC inhibitor, HPGD inh)
Cc1ccccc1Nc1nc(CSc2nnnn2-c2ccccc2)cs1	HPGD inh inconclusive, ALDH1A1 block 7.94µM
O=c1c(-c2cccc(F)c2)nc2cncnc2n1-c1ccccc1	none (no result: CBFb RUNX1 block, PNC inhibitor, HttQ103 aggreg)
O=C1c2ccccc2C(=O)c2c1ccc1c(=O)n(C3CCCCC3)[nH]c21	HPGD inh 14µM
Cc1oc(-c2cc3c(cc2Cl)OCO3)nc1CN1CCCC(C(=O)N2CCOCC2)C1 (centres undefined)	ALDH1A1 block 1µM (no result: PNC inhibitor, HPGD inh)
C/C(Cl)=C\CSc1nnc2n(N)c(=O)c3ccccc3n12	ALDH1A1 block 18µM
CCOc1ccc2nc(C)cc(Nc3cccc([N+](=O)[O-])c3)c2c1	PNC inhibitor -102
CCC(=O)N/N=C(\C)CC(=O)Nc1ccc2c(c1)OCCO2	ALDH1A1 block inconclusive (no result: PNC inhibitor, HPGD inh)
COc1ccc(C2CC(C)=C(C#N)S(=O)(=O)C2C#N)cc1 (centres undefined)	none (no result: PNC inhibitor, HPGD inh, ALDH1A1 block)
Cc1ccc(-n2c(N)c(C(=O)N3CCCCC3)sc2=S)cc1	PNC inhibitor inconclusive, HPGD inh 10µM, ALDH1A1 block 10µM
Cc1ccc(N2C(=O)/C(=C/c3ccco3)SC2=S)cc1	none
CC(=O)OC1C=C[C@]2(C)C(CC(OC(C)=O)[C@@]3(C)C4=CC(=O)OC(c5ccoc5)[C@]4(C)CCC23)C1(C)C (some centres undefined)	none (no result: PNC inhibitor, HttQ103 aggreg)
CCOC(=O)c1c(C)[nH]c(C(=O)CN2CC(C)OC(C)C2)c1C (centres undefined)	ALDH1A1 block 7.9µM
O=C(NCc1ccccn1)c1ccc(Cl)cc1Cl	PNC inhibitor inconclusive, HPGD inh 20µM
COc1cc(S(=O)(=O)N2CCN(c3ccccc3F)CC2)c(OC)cc1Cl	ALDH1A1 block 25µM
CCOC(=O)c1c(C)oc2ccc(OC(=O)COc3c(F)c(F)c(F)c(F)c3F)cc12	HttQ103 aggreg 13µM (no result: HTT ATP protect)
Cc1cc(C)c2c(N)c(C(=O)c3ccccc3)sc2n1	none (no result: PNC inhibitor, HPGD inh, ALDH1A1 block)
O=C(CN1C(=O)C2C3c4ccccc4C(c4ccccc43)C2C1=O)Nc1ccccc1C(=O)O (centres undefined)	none (no result: HTT ATP protect)
COc1ccc(C2Cc3ccccc3C(=O)O2)cc1 (centres undefined)	none (no result: HTT ATP protect)
CCC(CC)NC(=O)c1cc([N+](=O)[O-])ccc1N1CCOCC1	ALDH1A1 block inconclusive (no result: HPGD inh)
O=S(=O)(/N=C/c1c(O)ccc2ccccc12)c1cccs1	HPGD inh inconclusive, ALDH1A1 block 11µM
c1ccc2c(c1)oc1c(NCc3ccc4c(c3)OCO4)ncnc12	HttQ103 aggreg 11.2µM
CC(=O)N(C)c1ccc(NC(=O)c2ccco2)cc1	none
N=C(N)SC(c1ccccc1)c1ccccc1	none (no result: CBFb RUNX1 block, PNC inhibitor, HttQ103 aggreg)
C=C1C(c2ccc(C)cc2)=CCc2cc(C)cc(C)c21	ALDH1A1 block inconclusive (no result: PNC inhibitor, HPGD inh, HttQ103 aggreg)
CCc1ccc(-n2c(C)cc(/C=N/NC(=O)c3ccncc3)c2C)cc1	HttQ103 aggreg inconclusive, ALDH1A1 block 7.9µM (no result: PNC inhibitor, HPGD inh)
COc1c(O)cc2c(=O)oc3c(OC)c(O)cc4c(=O)oc1c2c34	HPGD inh 5µM, ALDH1A1 block inconclusive (no result: CBFb RUNX1 block, PNC inhibitor, HttQ103 aggreg)
CC(C)(C)c1ccc(C(=O)N2CCNCC2)cc1	HPGD inh inconclusive
Cc1onc(-c2ccccc2)c1NC(=O)N(Cc1ccccc1)C(C)C	none (no result: PNC inhibitor, HPGD inh, ALDH1A1 block)
